From PubChem BioAssay (NCATS) come the findings set out here.

Records with an inconclusive call do not appear. A call without a number means that no potency is given here. Unmarked numbers belong to inactive results. The source made the active and inactive calls. The call rests on the fitted dose curve; in most records, active means well fitted inhibition curve with a large enough effect; inconclusive means small, poorly fitted or top-dose-only effect; inactive means flat fitted curve, though single readings scatter.

Chain of Calcium and integrin-binding protein 1 (Homo sapiens) (Q99828 whole entry, looked up): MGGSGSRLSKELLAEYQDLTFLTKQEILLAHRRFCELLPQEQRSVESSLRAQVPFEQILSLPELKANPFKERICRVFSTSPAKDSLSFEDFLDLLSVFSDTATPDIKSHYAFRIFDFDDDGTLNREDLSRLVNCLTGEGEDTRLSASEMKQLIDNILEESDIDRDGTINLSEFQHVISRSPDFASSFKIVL

The experiment addresses Calcium and integrin-binding protein 1 (Homo sapiens) (UniProt Q99828). Put plainly: Primary qHTS for Identification of Calcium Integrin Binding Protein 1 (CIB1) Competitor (AID 1508620). Further: top concentration of the series differs between compounds. Particulars: CIB1-GST / FITC-alphaIIb peptide fluorescence polarization; series mostly up to 114 µM. The gist of the method: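 Fluorescence polarization competition: GST-tagged CIB1 (1 uM final) preincubated with compound 15 min at room temperature, then FITC-labelled alphaIIb peptide (100 nM final) added. After 15 min at room temperature, polarization read at Ex 480/Em 540.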
On to `CC1(O)CC(O)C2(O)C=COC(O[C@@H]3O[C@H](CO)[C@@H](O)[C@H](O)[C@H]3O)C12` (some centres undefined), for which the Potency result was “inactive”.

As to `CC1CCC2C(C(=O)O)=COC(O[C@@H]3O[C@H](CO)[C@@H](O)[C@H](O)[C@H]3O)C12` (some centres undefined), the Potency entry was “inactive”.

For `CC1OC2OC(=O)C3(C)CC4=C(CO)C5=C(CC(=O)C4(C)C(C1=O)C23)C(C)(C)OC(=O)C5` (centres undefined), the Potency entry was “inactive”.

In the case of `CC1(C)CC[C@]2(C(=O)O[C@@H]3O[C@H](CO)[C@@H](O)[C@H](O)[C@H]3O)CC[C@]3(C)C(=CCC4[C@@]5(C)C[C@@H](O)[C@H](O)[C@@](C)(CO)C5CC[C@]43C)C2[C@@H]1O` (some centres undefined), the Potency result was “inactive”.

Turning to `CCCC(=O)O[C@@H]1[C@@H]2[C@@H](OC(C)=O)[C@]3(C)C(=O)[C@H]4[C@@H](OC(C)=O)C(C)(C)C[C@H]4[C@]3(C)C(=O)[C@@]2(OC(C)=O)C[C@@H]1C`, the Potency entry is “inactive”.

Turning to `CC1(C)[C@@H](O)CC[C@]2(C)[C@H]3CC=C4[C@@H]5C[C@](C)(C(=O)O)CC[C@]5(C)CC[C@@]4(C)[C@]3(C)CC[C@@H]12`, the Potency result is “inactive”.

With `C/C=C/C(O)C1OC(=O)CC1Nc1ccc(C(=O)O)cc1` (centres undefined), the Potency entry is “inactive”.

On to `CC1(C)CCC2(C(=O)OC3OC(CO)C(O)C(O)C3O)CCC3(C)C(=CCC4C5(C)CCC(O)C(C)(C(=O)O)C5CCC43C)C2C1O` (centres undefined), for which the Potency entry is “inactive”.

As for `CC(=O)OC[C@]12[C@H](OC(C)=O)C(=O)[C@@H]3[C@@H](OC(C)=O)[C@@]14O[C@@]3(C)COC(=O)c1cccnc1[C@@H](C)[C@H](C)C(=O)O[C@@H]([C@H](O)[C@@H]2OC(C)=O)[C@]4(C)O`, the Potency result was “inactive”.

As for `C=C(C(=O)OC)C1C(O)CC2(C)C(=O)CCC(O)(CO)C2C1O` (centres undefined), the Potency entry is “inactive”.

As to `C[C@H](CCC(=O)O)[C@H]1CC[C@H]2[C@@H]3C[C@H](O)[C@@H]4C[C@H](O)CC[C@]4(C)[C@H]3CC[C@]12C`, the Potency entry was “inactive”.

Take `CC[C@H]1OC(=O)[C@H](C)[C@@H](O[C@H]2C[C@@](C)(OC)[C@@H](O)[C@H](C)O2)[C@H](C)[C@@H](O[C@@H]2O[C@H](C)C[C@H](N(C)C)[C@H]2O)[C@](C)(O)C[C@@H](C)C(=O)[C@H](C)[C@H]2OC(=O)O[C@@]21C`: the Potency result is “inactive”.

On to `CC1=C(C)C(=O)OC(C(C)C2CCC3C4C5OC5C5(O)CC(OC6OC(CO)C(OC7OC(C)C(O)C(O)C7O)C(O)C6O)CC(O)C5(C)C4CCC23C)C1` (centres undefined), for which the Potency result was “inactive”.

In the case of `CN[C@@H]1[C@H](O[C@H]2[C@H](O[C@@H]3[C@@H](O)[C@H](O)[C@@H](N=C(N)N)[C@H](O)[C@H]3N=C(N)N)O[C@@H](C)[C@]2(O)C=O)O[C@@H](CO)[C@H](O)[C@H]1O`, the Potency result is “inactive”.

Regarding `C=C(C)C(=O)OC1C(OC(C)=O)/C(C=O)=C\CC/C(CO)=C/C2OC(=O)C(=C)C21` (centres undefined), the Potency entry was “inactive”.

Turning to `COc1c2c(c(C)c3c1C(=O)OC3)OC1(C)CC(O)C(C(C)(C)O)C(C)(CCC(=O)O)C1C2` (centres undefined), the Potency entry is “inactive”.

As for `CC1=CC(=O)[C@H]2C(C)(C)CCC[C@]2(C)[C@@]1(O)CO`, the Potency entry is “inactive”.

Regarding `Nc1ncnc2c1ncn2CCNCCCCCO`, the Potency entry is “inactive”.

In the case of `CC(C)(O)CC(CO)NC(=O)CC(O)CC(=O)Cc1ccccc1` (centres undefined), the Potency entry was “inactive”.

For the compound `CC1CCC2(C(=O)O)CCC3(C)C(=CCC4C5(C)CCC(O)C(C)(CO)C5CCC43C)C2C1(C)O` (centres undefined), the Potency result is “inactive”.

On to `CC1=C(C)C(=O)OC(C(C)C2CCC3C4CC=C5CC(OC6OC(COC7OC(CO)C(O)C(O)C7O)C(O)C(O)C6O)CC(O)C5(C)C4CCC23C)C1` (centres undefined), for which the Potency entry was “inactive”.

Regarding `O=C1NC(=O)C(c2cn3c4c(cccc24)CCC3)C1c1c[nH]c2ccccc12` (centres undefined), the Potency result was “inactive”.

As to `CC1(C=O)CC[C@]2(C(=O)O[C@@H]3O[C@H](CO)[C@@H](O)[C@H](O)[C@H]3O)CC[C@]3(C)C(=CCC4[C@@]5(C)C[C@H](O)[C@H](O[C@@H]6OC[C@@H](O)[C@H](O)[C@H]6O)[C@@](C)(CO)C5CC[C@]43C)C2C1` (some centres undefined), the Potency entry was “inactive”.

On to `Cn1cncc1C(N)(c1ccc(Cl)cc1)c1ccc2c(c1)c(-c1cccc(Cl)c1)cc(=O)n2C` (centres undefined), for which the Potency entry was “inactive”.

In the case of `CC1CC(=O)C2=C(CCC3(O)C(O)c4c(O)cccc4C(=O)C23O)C1` (centres undefined), the Potency result is “inactive”.

For the compound `C=C(C)C1CC[C@]2(C(=O)O)CC[C@]3(C(=O)O)[C@H](CCC4[C@@]5(C)CC[C@H](O)C(C)(C)C5CC[C@]43C)C12` (some centres undefined), the Potency result was “inactive”.

`CC(C)[C@H]1CC[C@@]2(O)COC(=O)[C@H]2[C@@H]1/C=C(\CO)C(=O)O`: the Potency entry was “inactive”.

As for `C/C=C(\C)C(=O)OCC1OC(OC2OC(COC(=O)/C(C)=C/C)C(OC3OC(CO)C(OC(=O)/C(C)=C/C)C(OC(=O)/C(C)=C/C)C3O)C(O)C2O)C(O)C(O)C1OC1OC(CO)C(OC(=O)/C(C)=C/C)C(OC(=O)/C(C)=C/C)C1O` (centres undefined), the Potency entry was “inactive”.

In the case of `C[C@@H]1O[C@@H](O[C@H]2[C@H](O[C@H]3[C@H](O[C@H]4CC[C@@]5(C)C(CC[C@]6(C)C5CC=C5[C@@H]7CC(C)(C)CC[C@]7(C(=O)O[C@@H]7O[C@H](CO)[C@@H](O[C@@H]8O[C@@H](C)[C@H](O)[C@@H](O)[C@H]8O)[C@H](O)[C@H]7O)CC[C@]56C)C4(C)C)OC[C@H](O)[C@@H]3O)O[C@H](CO)[C@@H](O)[C@@H]2O)[C@H](O)[C@H](O)[C@H]1O` (some centres undefined), the activity change, negative = inhibition was -0.624% [at 12.4 µM].

As for `C=C1C[C@]23C[C@H]1CC[C@H]2[C@@]1(C)CCC[C@@]2(C)C(=O)O[C@@H]([C@@H]3O)[C@@H]12`, the Potency result was “inactive”.

`O=C1CCC(=O)N(O)CCCCCNC(=O)CCC(=O)N(O)CCOCCNC(=O)CCC(=O)N(O)CCCCCN1`: the Potency entry is “inactive”.

Turning to `C/C=C/c1ccc(O[C@@H]2O[C@H](CO)[C@@H](O)[C@H](O)[C@H]2O)c(OC)c1`, the Potency entry was “inactive”.

With `CC1(C)CC[C@]2(C(=O)O[C@@H]3O[C@H](CO[C@@H]4O[C@H](CO)[C@@H](O)[C@H](O)[C@H]4O[C@@H]4O[C@H](CO)[C@H](O)[C@H](O)[C@H]4O)[C@@H](O)[C@H](O[C@@H]4O[C@H](CO)[C@@H](O)[C@H](O)[C@H]4O)[C@H]3O)CC[C@]3(C)C(=CCC4[C@@]5(C)CC[C@H](O[C@@H]6OC[C@@H](O)[C@H](O)[C@H]6O)[C@@](C)(C(=O)O)C5CC[C@]43C)[C@@H]2C1` (some centres undefined), the activity change, negative = inhibition is 0.475% [at 12.4 µM].

Regarding `C[C@@H]1CC[C@]2(C(=O)O[C@@H]3O[C@H](CO)[C@@H](O)[C@H](O)[C@H]3O)CC[C@]3(C)C(=CCC4[C@@]5(C)C[C@@H](O)[C@H](O)[C@](C)(C(=O)O)C5CC[C@]43C)[C@@H]2[C@]1(C)O` (some centres undefined), the Potency entry was “inactive”.

As to `COC(=O)c1cc(OC)c(O[C@@H]2O[C@@H](C)[C@H](O)[C@@H](O)[C@H]2O)c(OC)c1`, the Potency entry is “inactive”.

For the compound `N[C@@]1(C(=O)O)CC[C@H]2[C@H](C(=O)O)[C@H]21`, the Potency result is “inactive”.

As to `O=C(O)c1cn(C2CC2)c2cc(N3C[C@@H]4C[C@H]3CN4)c(F)cc2c1=O`, the Potency entry is “inactive”.

Take `CC1=C2C[C@H]3O[C@@]3(C)CCC3O[C@@]3(C)C[C@@]2(O)OC1=O` (some centres undefined): the Potency entry is “inactive”.

Consider `CC1OC(OC2C(C)OC(OC3C(OC(=O)C45CCC(C)(C)CC4C4=CCC6C7(C)CCC(OC8OC(C(=O)O)C(O)C(O)C8OC8OC(CO)C(O)C(OC9OC(C)C(O)C(O)C9O)C8O)C(C)(CO)C7CCC6(C)C4(C)CC5)OC(CO)C(O)C3O)C(O)C2O)C(O)C(O)C1O` (centres undefined), for which the activity change, negative = inhibition was -1.29% [at 12.4 µM].
